Shown are actives, neighbours in structure and some others; about 17% of the full set was active somewhere.
TDP1 cell CPT – DT40-hTDP1 cell growth loss with CPT; chicken DT40 Tdp1-/-;hTDP1 cells + 20 nM CPT, ATP luminescence, 48 h; Potency, µM (highest dose often 46.2 µM), inactives show top-dose activity change, negative = growth inhibition, actives largely listed as inhibitors; 420,000 tested, 12% active; note: % is set by controls: 0 for no effect and ±100 for the full control effect; nearly all actives have a fitted effect of over 55% in size
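Chicken DT40 Tdp1-/- cells stably complemented with human TDP1 were seeded at 400 cells/well in medium containing 20 nM camptothecin, exposed to pin-transferred compounds, and grown at 37 °C for at least 48 hr. Viability was read as ATP luminescence.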
HT1080 IDH1KD tx – toxicity to HT-1080 IDH1 knockdown cells (counter line); HT-1080 IDH1 knockdown viability, ATP luminescence, 48 h; 360,000 tested, 2% active; AID 686971; Potency, µM (highest dose often 46.1 µM), without a hit: at the highest dose activity, negative = toxicity, actives largely listed as cytotoxic;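 note: 0% = DMSO wells and -100% = cell-free medium wells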
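Cytotoxicity counter-line: IDH1KD HT-1080, 48 h, CellTiter-Glo. Curves classed by r2, magnitude and activity.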
HT1080NT lethal – kills 2HG-producing HT-1080-NT fibrosarcoma cells; HT-1080-NT fibrosarcoma viability, CellTiter-Glo ATP luminescence, 48 h; Potency, µM (titrated, usually from 46.1 µM), without a hit: at the top dose activity, negative = less viability, hits mostly cytotoxic; 360,000 tested, 1.6% active;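 note: NT is the 2HG producing partner of a matched IDH1 knockdown line; 0% = DMSO-treated cells and -100% = media-only wells without cells; nearly all actives have a fitted effect of over 55% in size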
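A 48-hour cytotoxicity screen used HT-1080-NT cells plated 2 hours before compound delivery. ATP-based CellTiter-Glo luminescence measured viability, normalized to DMSO and no-cell controls.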
TGFb SMAD3 inh – TGF-b pathway inhibition; AID 588855; Potency, µM (doses to about 46.1 µM), for the others: top-dose activity, negative = inhibition, actives largely listed as inhibitors; HepG2 CAGA-GFP TGF-b/SMAD3 reporter, GFP fluorescence, 18 h; TGF-beta stimulated, 500 pg/mL final; 410,000 tested, 1.2% active; note: % is set by controls: 0 for no effect and ±100 for the full control effect; nearly all actives have a fitted effect of over 65% in size
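HEPG2 CAGA-GFP, 1000 cells/well; 2 h settle, 37 C; cpd via pin tool; TGF-b 500 pg/mL final; 18 h, 37 C; GFP imaging ex488/em500-530; %Activity normalised to -TGF-b and +DMSO controls; CRC fit, curve class.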
DT40 TDP1 no CPT – qHTS for Inhibitors of human tyrosyl-DNA phosphodiesterase 1 (TDP1): qHTS in cells in absence of CPT; Potency, µM (top dose mostly 46.2 µM), for the others: at the top dose activity change, negative = growth inhibition, most hits filed as inhibitors; 420,000 tested, 15% active; DT40 Tdp1-/- hTDP1 cells, no CPT, ATP luminescence, 48 h; AID 686978, 2013; note: % is set by controls: 0 for no effect and ±100 for the full control effect; nearly all actives have a fitted effect of over 55% in size
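DT40 Tdp1-/-;hTDP1 cells, no CPT (DMSO vehicle only), 400 cells/well; compounds pin-transferred; ≥48 hr, 37 °C; CellTiter-Glo 30 min RT dark, luminescence read.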
HepG2 viability – counter-screen for TGF-b inhibitors: cytotoxicity in HepG2 cells; Potency, µM (highest dose often 46.1 µM), for inactives: top-dose activity change, negative = cytotoxicity, usual class: cytotoxic; 410,000 tested, 0.76% active; HepG2 CAGA-GFP viability, ATP luminescence, 18 h
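HepG2 CAGA-GFP cells (1000/well, DMEM with 1% FBS) received compound, then TGF-beta at 500 pg/mL final, and were incubated 18 hours at 37 degrees C. Viability was read by CellTiter-Glo luminescence. Media-only wells were set as complete cell-killing and DMSO as no toxicity.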
Numbers without * were called inactive; u = inconclusive; x = not tested or not shown; [ ] = remark or other dose. Calls come from the whole dose curve; as a rule, active = well fitted curve in the direction sought with a large enough effect; inconclusive = small, poorly fitted or top-dose-only effect, or another doubt; inactive = no such curve, though single readings can be large; an effect the other way counts as inactive or inconclusive. Potency is the fitted concentration of half-maximal effect.

SMILES	TDP1 cell CPT	HT1080 IDH1KD tx	HT1080NT lethal	TGFb SMAD3 inh	DT40 TDP1 no CPT	HepG2 viability
COc1ccccc1-c1cc(C(=O)NC2CCCC2)no1	2%	-1%	0%	16%	u	-2%
CCN(CC)CCCNC(=O)c1ccc2c(c1)sc1nc(-c3ccc(C)cc3)cn12	2.3µM*	x	x	-37%	2.3µM*	6.3µM*
Fc1ccccc1SCc1nnc(-c2ccccc2Br)o1	5.8µM*	-3%	-3%	u	26µM*	-9%
COc1ccc(N=C2NC(=O)/C(=C/c3ccco3)S2)cc1	u	3%	-2%	-1%	u	-1%
Cc1c(Cl)cccc1NC(=O)Nc1ccc2snnc2c1	15µM*	x	x	u	18µM*	-36%
C/C=C/C=N/Nc1nc(-c2ccc([N+](=O)[O-])cc2)cs1	u	-11%	-9%	-2%	23µM*	2%
CCOc1ccccc1OCCCCn1c(-c2ccc(Cl)cc2)nc2ccccc2c1=O	u	x	x	-1%	-9%	-17%
CC(=O)OC[C@@]1(O)C[C@@]23CC[C@@H]4c5ccoc5CC[C@@]4(C)[C@@H]2CCC1C3	-14%[9.04 µM]	x	x	x	-21%[9.04 µM]	x
CCOC(=O)Cc1cc(=O)c2cc(C)ccc2[nH]1	u	9%	3%	-16%	u	-2%
COc1ccc(C)cc1NS(=O)(=O)c1cc2c3c(c1)CC(=O)N3CCC2	-25%	x	x	-2%	-9%	-14%
CC(C)c1nc2sc3c(SCC(=O)NCc4ccco4)ncnc3c2c2c1CCC2	u	u	u	-3%	16µM*	-4%
CC(C)c1c(C(=O)N/N=C2\CCc3ccccc32)nnn1-c1nonc1N	0%	18%	1%	2%	0%	-3%
COc1ccc2sc(/C=C/c3ccccc3O)[n+](C)c2c1	23µM*	7%	9%	0%	15µM*	-19%
Cc1nc(-c2ccc(C)c(S(=O)(=O)N3CCC(C(=O)NCc4ccc(F)cc4)CC3)c2)no1	2.6µM*	x	x	-3%	5.2µM*	-20%
COc1ccc(C2=Nc3ccc(OC(F)(F)F)cc3NC(c3cccnc3)=N2)cc1	10µM*	x	x	19%	6.5µM*	-17%
CC1(C)Cc2c(sc3nc(SCC(=O)NCc4ccco4)n(-c4ccccc4)c(=O)c23)CS1	3%	1%	10%	-27%	-21%	-1%
CC1=NN(C(=O)c2ccccc2Cl)C(O)(c2ccccc2)C1 (stereo not drawn)	-7%	5%	3%	0%	4%	5%
O=C(CCC1N=C2c3ccccc3N=C(SCC(=O)Nc3ccc(F)cc3)N2C1=O)NCc1cccs1 (stereo not drawn)	15µM*	x	x	79%	15µM*	-16%
Cc1ncc2c(c1CNC(=O)c1ccc3c(c1)OCO3)CCN(C(=O)c1cc3ccccc3o1)C2	2%[9.04 µM]	x	x	x	u	x
CC(C)(C)Cc1c(-c2ccc(Cl)cc2)nc2ccc(Br)cn12	u	-22%	u	u	u	-38%
O=C(NC(NC(=S)Nc1ccc(Cl)cc1Cl)C(Cl)(Cl)Cl)c1cccc([N+](=O)[O-])c1 (stereo not drawn)	7.3µM*	u	u	u	5.8µM*	13µM*
CCC(CC)C(=O)Nc1ccc(C(=O)Nc2cc(C)on2)cc1	7%	3%	2%	9%	-1%	-1%
CCOCCCNC(=O)c1cc2c(=O)n3cccc(C)c3nc2n1C	0.58µM*	u	u	0%	0.82µM*	4%
COc1ccc(-c2csc(C(O)c3ccc(F)c(OC)c3)n2)cc1 (stereo not drawn)	13µM*	-20%	u	7%	15µM*	-6%
CC(NC(=O)Nc1nnc(C(F)(F)F)s1)(C(F)(F)F)C(F)(F)F	4.1µM*	3.3µM*	7.3µM*	u	5.2µM*	-43%
SMILES	TDP1 cell CPT	HT1080 IDH1KD tx	HT1080NT lethal	TGFb SMAD3 inh	DT40 TDP1 no CPT	HepG2 viability
CCOCCc1nnc(NC(=O)C2CC(=O)N(c3ccc(OCC)cc3)C2)s1 (stereo not drawn)	4%	2%	1%	3%	6%	-21%
N#C[C@H](Cc1ccc(O)cc1)c1ccc(O)cc1	-12%	x	x	x	u	x
COC(=O)c1cc(OC)c(OC)cc1NC(=O)c1ccc(C)o1	15µM*	0%	14%	u	18µM*	-7%
CCCCCCCCCCCCC(O)C(=O)O (stereo not drawn)	15%[4.12 µM]	x	x	x	-6%[4.12 µM]	x
COCCN(C(=O)CCC(=O)Nc1cc(C)on1)C(C(=O)NC1CCCC1)c1ccc(C)cc1 (stereo not drawn)	u	-6%	-7%	-6%	0.33µM*	-7%
CCCCNC(=S)N(Cc1ccco1)Cc1cc2cc3c(cc2[nH]c1=O)OCCO3	7%	5%	6%	1%	10%	2%
O=C1C(CSCc2ccccc2)NC(=S)N1c1ccccc1 (stereo not drawn)	2.9µM*	11%	-8%	-11%	4.6µM*	-1%

Source: PubChem
